The values below come from PubChem BioAssay AID1508601 (ICCB-Longwood Screening Facility, Harvard Medical School, 2020).

A short description of assay [1]: p53 stabilisation in HPV-positive human cells, imaging, p53-positive nuclei imaging, 24 h, 48 h (AID 1508601). The note with it: 24/48 h.
Assay [2] concerns the target Cellular tumor antigen p53 (Homo sapiens) (UniProt P04637). The assay is described as above. The conditions noted are these: 24/48 h, stronger effect = higher value.
The mark [3] stands for this setting: measured here: cell number at 24 h, Library stock concentration: 80 uM.
The mark [4] stands for this setting: measured here: cell number at 24 h, Library stock concentration: 400 uM.
[5] abbreviates: measured here: cell number at 24 h, Library stock concentration: 2 mM.
[6] abbreviates: measured here: cell number at 24 h, Library stock concentration: 3.33 mM.
[7] abbreviates: measured here: cell number at 24 h, Library stock concentration: 10 mM.
[8] abbreviates: measured here: cell number at 48 h, Library stock concentration: 80 uM.
Where [9] appears, read: measured here: cell number at 48 h, Library stock concentration: 400 uM.
Where [10] appears, read: measured here: cell number at 48 h, Library stock concentration: 2 mM.
Where [11] appears, read: measured here: cell number at 48 h, Library stock concentration: 3.33 mM.
Setting [12] is: measured here: cell number at 48 h, Library stock concentration: 10 mM.
Setting [13] is: Library stock concentration: 80 uM.
Where [14] appears, read: Library stock concentration: 400 uM.
Setting [15] is: Library stock concentration: 2 mM.
Where [16] appears, read: Library stock concentration: 3.33 mM.
Setting [17] is: Library stock concentration: 10 mM.
Setting [18] is: measured here: p53 positive nuclei at 24 h, Library stock concentration: 80 uM.
The mark [19] stands for this setting: measured here: p53 positive nuclei at 24 h, Library stock concentration: 400 uM.
[20] abbreviates: measured here: p53 positive nuclei at 24 h, Library stock concentration: 2 mM.
Where [21] appears, read: measured here: p53 positive nuclei at 24 h, Library stock concentration: 3.33 mM.
The mark [22] stands for this setting: measured here: p53 positive nuclei at 24 h, Library stock concentration: 10 mM.

“And” between values parts separate entries of the source, which are not always exact repeats. Equal values may be shown once. About 85 (1%) of roughly 5,700 compounds were called active. The sample holds actives, similar compounds and a random draw of the others, so the mix is not that of the screen. No stated cut-off is given here; in the data, active means p53-positive nuclei above about 36% (passing the limit was not always enough); inactive means the rest.

Chain of Cellular tumor antigen p53 (Homo sapiens) (P04637 whole entry, looked up): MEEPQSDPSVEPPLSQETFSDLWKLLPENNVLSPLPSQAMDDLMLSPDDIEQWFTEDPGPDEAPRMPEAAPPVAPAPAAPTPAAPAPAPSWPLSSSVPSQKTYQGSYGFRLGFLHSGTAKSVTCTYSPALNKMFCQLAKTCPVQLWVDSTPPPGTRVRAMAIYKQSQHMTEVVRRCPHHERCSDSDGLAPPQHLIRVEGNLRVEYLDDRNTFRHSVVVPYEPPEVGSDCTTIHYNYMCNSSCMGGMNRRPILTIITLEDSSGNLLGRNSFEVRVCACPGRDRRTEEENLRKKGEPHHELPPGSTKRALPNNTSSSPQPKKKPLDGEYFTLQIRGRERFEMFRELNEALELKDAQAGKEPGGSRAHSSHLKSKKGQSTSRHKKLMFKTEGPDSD

Take `Cc1nc(Nc2n[nH]c3c2CN(C(=O)NC(CN(C)C)c2ccccc2)C3(C)C)c2sccc2n1` (centres undefined): the nuclei count, normalised in assay [1] (measured here: cell number at 24 h, Library stock concentration: 46 uM) stood at 105%; in assay [1] (setting [3]) it was 95.1%; in assay [1] (measured here: cell number at 24 h, Library stock concentration: 278 uM) it was 96.3%; in assay [1] (setting [4]), 85.6%; in assay [1] (measured here: cell number at 24 h, Library stock concentration: 1.67 mM), 75.5%; in assay [1] (setting [5]) it was 66.2%. In addition, the nuclei count, normalised was 47.2% in assay [1] (setting [6]); 45.2% and 45.1% in assay [1] (setting [7]); 108% in assay [1] (measured here: cell number at 48 h, Library stock concentration: 46 uM); 96.4% in assay [1] (setting [8]); 99.1% in assay [1] (measured here: cell number at 48 h, Library stock concentration: 278 uM); 92.2% in assay [1] (setting [9]). The nuclei count, normalised was 72.1% in assay [1] (measured here: cell number at 48 h, Library stock concentration: 1.67 mM); 63.4% in assay [1] (setting [10]); 37.3% in assay [1] (setting [11]); 32.4% and 35.1% in assay [1] (setting [12]). Also, the p53-positive nuclei, normalised is -0.184% (inactive) in assay [2] (Library stock concentration: 46 uM); -0.159% (inactive) in assay [2] (setting [13]); -0.101% (inactive) in assay [2] (Library stock concentration: 278 uM); -0.117% (inactive) in assay [2] (setting [14]); 0.691% (inactive) in assay [2] (Library stock concentration: 1.67 mM); 2.71% (inactive) in assay [2] (setting [15]). Besides, the p53-positive nuclei, normalised in assay [2] (setting [16]) was 69.1% (active); in assay [2] (setting [17]), 18.9% (inactive) and 1.61% (inactive); in assay [2] (measured here: p53 positive nuclei at 24 h, Library stock concentration: 46 uM), 0.116%; in assay [2] (setting [18]), -0.151%; in assay [2] (measured here: p53 positive nuclei at 24 h, Library stock concentration: 278 uM), -0.0682%; in assay [2] (setting [19]) it was 0.0839%. Moreover, the p53-positive nuclei, normalised was 1.31% in assay [2] (measured here: p53 positive nuclei at 24 h, Library stock concentration: 1.67 mM); 2.05% in assay [2] (setting [20]); 6.89% in assay [2] (setting [21]); 1.74% and 0.752% in assay [2] (setting [22]).

Take `CC(C)CC(=O)Nc1n[nH]c2c1CN(C(=O)C1CCN(C)CC1)C2(C)C`: the nuclei count, normalised in assay [1] (setting [3]) was determined as 90.1%; in assay [1] (setting [4]), 79.8%; in assay [1] (setting [5]), 61%; in assay [1] (setting [6]), 45.9%; in assay [1] (setting [7]) it was 39.3%; in assay [1] (setting [8]) it was 91.5%. The nuclei count, normalised amounted to 71.9% in assay [1] (setting [9]), 44.9% in assay [1] (setting [10]), 31.6% in assay [1] (setting [11]) and 23.2% in assay [1] (setting [12]). Moreover, the p53-positive nuclei, normalised is -0.0742% (inactive) in assay [2] (setting [13]); 0.409% (inactive) in assay [2] (setting [14]); 5.57% (inactive) in assay [2] (setting [15]); 45.4% (inactive) in assay [2] (setting [16]); 3.79% (inactive) in assay [2] (setting [17]); -0.129% in assay [2] (setting [18]). Also, the p53-positive nuclei, normalised was determined as 0.453% in assay [2] (setting [19]), 0.779% in assay [2] (setting [20]), 13.5% in assay [2] (setting [21]) and 0.472% in assay [2] (setting [22]).

In the case of `CCCCCOC(=O)Nc1nc(=O)n(C2OC(C)C(O)C2O)cc1F` (centres undefined), the nuclei count, normalised came to 99.3% in assay [1] (setting [6]) and 102% in assay [1] (setting [11]). Further, the results for the p53-positive nuclei, normalised in assay [2] (setting [16]) and in assay [2] (setting [21]) were -0.587% (inactive) and -0.329%, respectively.

As to `CCC(=O)O[C@@]1(C(=O)CCl)C(C)C[C@H]2[C@@H]3CC(F)C4=CC(=O)C=C[C@]4(C)[C@]3(F)C(O)C[C@@]21C` (some centres undefined), the nuclei count, normalised in assay [1] (setting [6]) amounted to 104%; in assay [1] (setting [11]) it was 97.5%. The results for the p53-positive nuclei, normalised in assay [2] (setting [16]) and in assay [2] (setting [21]) were -0.166% (inactive) and -0.278%, respectively.

With `CCN(CC)Cc1ccc2cc(COC(=O)Nc3ccc(C(=O)NO)cc3)ccc2c1`, the results for the nuclei count, normalised in assay [1] (setting [6]) and in assay [1] (setting [11]) were 39.9% and 22.6%, respectively. The p53-positive nuclei, normalised in assay [2] (setting [16]) is 95.7% (active); in assay [2] (setting [21]), 67.1%.

In the case of `CCCCN(Cc1ccc(C(=O)NO)cc1)C(=O)Nc1ccccc1`, the nuclei count, normalised in assay [1] (setting [3]) was 103%; in assay [1] (setting [4]), 99.5%; in assay [1] (setting [5]) it was 114%; in assay [1] (setting [6]), 118%; in assay [1] (setting [7]) it was 74.8%; in assay [1] (setting [8]), 109%. Moreover, the nuclei count, normalised in assay [1] (setting [9]) was 101%; in assay [1] (setting [10]), 99.5%; in assay [1] (setting [11]) it was 90.2%; in assay [1] (setting [12]) it was 67.8%. Besides, the p53-positive nuclei, normalised in assay [2] (setting [13]) is -0.143% (inactive); in assay [2] (setting [14]), 0.163% (inactive); in assay [2] (setting [15]), 0.295% (inactive); in assay [2] (setting [16]), 0.281% (inactive); in assay [2] (setting [17]), 5.72% (inactive); in assay [2] (setting [18]), -0.0551%. For the same molecule, the p53-positive nuclei, normalised was -0.12% in assay [2] (setting [19]), 0.226% in assay [2] (setting [20]), 0.149% in assay [2] (setting [21]) and 13.7% in assay [2] (setting [22]).

For the molecule `COc1ccc(Cn2ccc3ccc(C(=O)NO)cc32)cc1`, the nuclei count, normalised in assay [1] (setting [3]) was determined as 107%; in assay [1] (setting [4]) it was 107%; in assay [1] (setting [5]) it was 105%; in assay [1] (setting [6]) it was 105%; in assay [1] (setting [7]), 101%; in assay [1] (setting [8]), 107%. Besides, the nuclei count, normalised worked out at 99.6% in assay [1] (setting [9]), 98.8% in assay [1] (setting [10]), 88.9% in assay [1] (setting [11]) and 95.1% in assay [1] (setting [12]). The p53-positive nuclei, normalised in assay [2] (setting [13]) is -0.106% (inactive); in assay [2] (setting [14]), -0.0148% (inactive); in assay [2] (setting [15]), -0.164% (inactive); in assay [2] (setting [16]) it was 0.097% (inactive); in assay [2] (setting [17]), -0.0788% (inactive); in assay [2] (setting [18]), -0.0424%. In addition, the p53-positive nuclei, normalised in assay [2] (setting [19]) is -0.00427%; in assay [2] (setting [20]), 0.00889%; in assay [2] (setting [21]), -0.209%; in assay [2] (setting [22]), 0.0845%.
